Screens (PubChem BioAssay)
A selection: hits, their analogues and other compounds. The true share with any hit is near 6.1%.
D1 potentiator: enhances dopamine response at the human D1 receptor; HEK293 TREx D1 cells, calcium flux, dopamine EC20 potentiation; hit rate 0.036% among 360,000; potentiation, % at 10 µM; in the data active means potentiation above about 30%; further: 0% is about no effect
Target sequence (P21728 whole entry, looked up): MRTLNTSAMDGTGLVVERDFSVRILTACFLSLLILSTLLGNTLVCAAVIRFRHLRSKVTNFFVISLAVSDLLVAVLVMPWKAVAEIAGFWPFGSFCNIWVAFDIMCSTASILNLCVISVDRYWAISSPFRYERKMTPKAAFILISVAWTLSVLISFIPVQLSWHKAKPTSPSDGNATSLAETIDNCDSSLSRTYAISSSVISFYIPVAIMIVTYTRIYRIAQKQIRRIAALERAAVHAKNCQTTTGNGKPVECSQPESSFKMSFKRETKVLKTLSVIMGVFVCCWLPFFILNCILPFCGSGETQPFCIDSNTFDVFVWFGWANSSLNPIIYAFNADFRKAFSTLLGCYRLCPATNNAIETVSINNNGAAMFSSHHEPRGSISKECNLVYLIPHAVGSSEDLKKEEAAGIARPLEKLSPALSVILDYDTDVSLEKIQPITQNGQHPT
D1 antagonist: human D1 dopamine receptor antagonism. P21728. HEK293 TREx D1 cells, calcium flux, dopamine EC80; hits give low values. activity change, negative = inhibition, % at 10 µM. hit rate 3.2% among 360,000; in the data active means activity change below about -30%; further: on the % scale 0 is the no-effect control and ±100 the full control effect
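Tetracycline-induced HEK293 Trex D1 cells, force-coupled to calcium, dye-loaded; compounds added and read 180 s, then EC80 dopamine added and calcium flux tracked kinetically another 180 s.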
D1 agonist: agonists of human D1 dopamine receptor; hit rate 1% among 360,000; activation, % at 2 µM; P21728; HEK293 T-REx D1 cells, calcium flux, agonist mode; in the data active means activation above about 30%; further: 0% is about no effect
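Agonism was scored from calcium flux recorded over 180 s (1 read/s) after pintool compound addition, following a 10-cycle baseline. Cells were inducible force-coupled HEK293 TREx D1, plated overnight at 30 C and loaded with no-wash calcium dye.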
DRD3 antagonist: antagonists of human D3 dopamine receptor; P35462; D3R cells, DiscoveRx beta-arrestin luminescence, antagonist mode; hits give low values; max response, negative = inhibition, %; hit rate 2.5% among 360,000; AID 652054; in the data active means max response below about -50%; inconclusive means no clear call, values can overlap the other calls; further: on the % scale 0 is the no-effect control and ±100 the full control effect
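Cells expressing the human receptor were seeded at 1500 cells/well, incubated overnight at 37 degrees C in 5% CO2, then exposed to library compounds with dopamine controls for 90 minutes at 37 degrees C before luminescent detection.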
D3 ag: D3 dopamine receptor (human) agonism; D3R DiscoveRx beta-arrestin cells, luminescence, 90 min; max activation, %; hit rate 0.58% among 410,000; in the data active means max activation above about 30%; further: 0% is about no effect
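Agonist mode: compounds and dopamine controls were applied to plated cells for 90 min at 37 degrees C after an overnight attachment at 1500 cells/well. Luminescent read-out followed 30 - 60 minutes at room temperature with DiscoveRx detection reagent.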
* marks the source's active call; other numbers are inactive results; u = inconclusive; x = no result shown; ! = repeats disagree.

SMILES	D1 potentiator	D1 antagonist	D1 agonist	DRD3 antagonist	D3 ag
COc1cc(OC)c(NC(=O)C2=C(C)C(=O)OC23CCN(C(C)=O)CC3)cc1Cl	3.3	-8.7	-2.1	x	6.3
C=CCN1C(=O)c2cccc3c(Br)ccc(c23)C1=O	0.2	11.3	1.1	-7.4	3.5
CCOC(=O)c1cncc(C#CCO)c1	-0.6	-5.5	1.7	-17.2	2.1
Cc1nc(CS(=O)(=O)c2ccccn2)sc1C(=O)NNC(=O)c1ccccc1	-6.2	-31.8*	1.5	-9.1	6.9
NC(=O)c1ccccc1NC(=O)Cn1nc(Cc2cccnc2)c2ccccc2c1=O	-3.9	-7.7	-0.1	x	-17.7
CCn1c(=NC(=O)c2ccc(N3C(=O)CCC3=O)cc2)sc2c(OC)ccc(OC)c21	x	-11.1	4.2	-76.5*	2.2
O=C1CCCN1C(=O)COc1ccccc1[N+](=O)[O-]	-4.9	2.4	3.6	-3.4	38.1*
COc1ccc2c(COC(=O)c3cccc(S(=O)(=O)NCC(C)C)c3)cc(=O)oc2c1	-3.4	-3.7	7.1	46.3	31.9*
CCN(c1cccc(C(F)(F)F)c1)S(=O)(=O)c1ccc2c(c1)CCN2C(C)=O	-5.7	-11.1	2.9	-61.8*	0.2
CCCc1cc(C(=O)Nc2nccs2)cs1	-9.0	4.3	1.9	-51.5*	-6.1
FC(F)(F)C(F)(F)C(F)(F)c1nnc2ccc(N3CCOCC3)nn12	-5.5	-73.3*	1.6	u	8.2
COc1ccc(S(=O)(=O)N(CCc2ccccc2)CC(=O)Nc2cccc(OC)c2)cc1	-0.2	-31.2*	30.9*	x	-14.6
CCOC(=O)C1CCCN(C(=O)C2CCN(S(=O)(=O)c3c(C)noc3/C=C/c3ccc(C)cc3)CC2)C1 (stereo unspecified)	-1.3	-19.1	4.2	x	-3.8
Cc1cccc(N2CCN(C(c3ccccc3)c3nnc(-c4ccccc4Cl)o3)CC2)c1C (stereo unspecified)	5.8	3.3	2.8	x	3.2
O=C(NCc1ccncc1)c1cccc(S(=O)(=O)NCc2ccccc2)c1	-5.1	27.7	4.6	-5.1	-0.2
COc1cc(C2C(=O)N(C3CCCCC3)CC(=O)N2CCc2ccccc2)ccc1OC(C)C (stereo unspecified)	1.1	-4.6	-5.2	x	-16.4
O=c1[nH]c(-c2ccncc2)nc2ccccc12	0.3	-4.6	2.8	-17.7	-0.5
Cc1cc2c(s1)c1cnn(Cc3c(F)ccc(F)c3F)c(=O)c1n2C	-3.4	4.1	0.4	x	x
Cc1cc(C(=O)NCCc2ccccc2)ccc1[N+](=O)[O-]	-5.9	-17.1	1.7	-54.7*	-12.3
O=C(CSc1nc2c([nH]c3ccccc32)c(=O)n1-c1ccccc1)N1CCCc2ccccc21	-3.1	8.9	0.9	x	-11.3
CCCNC(=O)OCCC12CC3CC(CC(C3)C1)C2	-2.8	-6.4	33.4*	12.9	0.5
Cn1c(CCN2CCN(c3ccccn3)CC2)nc2cc(NS(=O)(=O)c3ccccc3)ccc21	-12.7	-32.0*	6.8	-15.7	22.8
CCOCCCNC(=S)N1CCCN(c2nc3cc(C)c(C)cc3cc2C#N)CC1	-2.8	-32.6*	0.1	-2.5	3.4
O=C(Nc1nccs1)[C@@H]1CCCN1C(=O)c1cccs1	2.5	-1.8	1.3	-2.1	0.0
CSc1ccc(CCNC(=O)CCc2c(C)nc3c(-c4ccccc4)c(C)nn3c2C)cc1	-0.1	-12.0	2.4	x	6.5
SMILES	D1 potentiator	D1 antagonist	D1 agonist	DRD3 antagonist	D3 ag
COc1cccc(CNC(=O)c2ccc(CS(=O)(=O)Cc3ccc(C)cc3)o2)c1	-2.5	-43.5*	14.1	0.5	6.3
COc1ccccc1CNC(=O)CSC1=Nc2ccccc2N=C(c2ccc(F)cc2)C1	-2.5	3.1	8.9	x	-4.1
Cc1ccc(NC(=O)c2ccc(CN3C(=O)CCn4nc(C)cc43)cc2)c(Cl)c1	-2.6	-33.6*	0.5	x	-5.6
Cc1ccccc1-c1nn2c(=O)cc(CN3CCN(S(=O)(=O)c4ccc(Cl)cc4)CC3)nc2s1	-6.4	-30.3*	-0.6	x	-17.0
CCOc1ccc(-c2nc(SC(C(C)=O)C(=O)N(C)C)c3c(=O)n(C)c(=O)n(C)c3n2)cc1 (stereo unspecified)	-0.5	6.9	0.7	x	1.4
CC1CCN(S(=O)(=O)c2ccc(Oc3ccc([N+](=O)[O-])cc3)cc2)CC1	-4.2	-25.3	1.6	-81.1*	-19.0
COc1ccccc1CNc1nc(-c2ccco2)nn1C(=O)c1ccccc1[N+](=O)[O-]	-1.6	2.8	0.2	x	0.7
CC(C)(C)C(=O)c1c(N)[nH]c(C(=O)c2ccccc2)c1-c1ccccc1Br	x	x	x	-13.1	-5.1
O=C(COc1ccc(F)cc1)NCCN1CCCC1	0.3	17.3	0.7	-57.0*	-15.3
CS(=O)(=O)N1CCc2cc(S(=O)(=O)NCc3ccccc3Cl)ccc21	-6.5	-100.6*	0.9	x	-9.3
COc1ccc(-c2cc3ccccc3n2CC(O)Cn2nc(C)cc2C)cc1 (stereo unspecified)	3.6	14.7	5.2	u	-13.7
CN(C)CCNC(=O)c1cc2c(s1)-c1ccc(Cl)cc1SC2	-8.8	-48.0*	15.7	u	1.1
C/C(=N\NC(=O)C1CC1)c1ccc(NC(=O)c2ccc(Br)o2)cc1	-2.7	-0.2	0.7	x	x
Cn1cc(S(=O)(=O)N2CCc3ccccc32)cc1C(=O)Nc1ccc(C(F)(F)F)cc1	-0.8	-6.2	1.2	x	1.1
Cc1ccc(OCCC(=O)OCC(=O)NCCc2ccccc2)cc1	-1.4	15.6	0.5	6.5	-1.0
CC(C)c1ccc(NC(=O)CN2C(=O)CSc3ccc(S(=O)(=O)N4CCCC4)cc32)cc1	0.1	7.4	1.8	x	-19.8
Nc1ccc(C(=O)N2CCN(S(=O)(=O)c3ccc(Br)cc3)CC2)cc1[N+](=O)[O-]	-4.2	-48.6*	4.6	-2.4	-12.2
COc1nc2ccccc2nc1N1CCN(Cc2ccc3c(c2)OCO3)CC1	-3.5	6.8	10.2	-114.3*	4.5
CCC1Nc2ncnc(N3CCN(c4ccccn4)CC3)c2N(Cc2ccc(Br)cc2)C1=O (stereo unspecified)	x	x	x	-142.4*	-96.2
CCOc1cc(C(=O)Nc2cccc3ncccc23)cc(OCC)c1OCC	-1.9	7.8	-0.2	-16.8	35.4*
O=C1CSC(c2ccc(Cl)cc2Cl)N1c1ccccn1 (stereo unspecified)	30.0*	-0.2	1.1	11.0	1.4
COc1ccc(-c2nc(CN3CCC(c4ccccc4)CC3)c(C)o2)cc1OC	-4.5	4.4	-0.6	-0.6	-20.3
CN1CCN(S(=O)(=O)c2ccc(NC(=O)c3ccc(Br)o3)cc2)CC1	-9.6	4.2	5.5	8.8	25.1
O=C(CCN1CCN(C/C=C/c2ccccc2)CC1)Nc1ccccc1	-2.6	4.5	2.6	-57.8*	3.7
CCN(CC)C(=O)c1nn(-c2ccc(OC)cc2)c(=O)c2c(N)scc12	-4.0	-11.6	2.5	x	x
